Experimental data as given in PubChem BioAssay (EPA / NIEHS).
“And” between values parts separate entries of the source, which are not always exact repeats. Equal entries are not always repeated. Results filed as inconclusive are left out. More than one record can exist for a structure, and the calls need not agree. The source made the active and inactive calls. The calls were made as follows, unless noted: active = hit-call score of the fitted dose curve at least 0.9, where 1 is the maximum; inconclusive = response in the unintended direction; inactive = score below 0.9.

Experiments:
[1] = CEETOX_H295R_TESTO: CeeTox H295R High-throughput Steroidogenesis Assay for Testosterone (TESTO) (AID 2283457; active = hit-call score of the fitted dose curve at least 0.9, where 1 is the maximum; inactive = score below 0.9;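 as to AC50: cells exposed to chemicals for 48 h before medium collection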); settings: actives raise or lower the signal
Method in brief: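 Testosterone secreted into the medium over 48 h by H295R cells (maximum passage 10) was quantified by LC-MS/MS after MTBE extraction. Fitted in both directions against DMSO, with concentrations diluted until MTT viability was ≥70%.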

[2] = ATG_XTT_Cytotoxicity: Cytotoxicity Assessment in the Attagene TRANS-FACTORIAL HepG2 Assay (AID 2283584);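 as to AC50: cells exposed to compound for 24 h before reading; active means loss of viability signal versus DMSO baseline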
Method in brief: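 Viability endpoint from XTT after 24 h chemical exposure of reporter-transfected human HepG2 liver cells; signal loss fitted relative to DMSO negative control.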

[3] = CEETOX_H295R_MTT_cell_viability: Viability Assessment in the CeeTox HT-H295R MTT Assay (AID 2283718; active = hit-call score of the fitted dose curve at least 0.9, where 1 is the maximum; inactive = score below 0.9)
Method in brief: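 Human H295R adrenal cells, prestimulated 48 h with 10 uM forskolin, were exposed 48 h to chemicals in 0.1% DMSO. Viability was measured in the same wells by MTT (0.5 mg/ml, 4 h, 37 C), absorbance 570/650 nm, as percent of controls.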

[4] = TOX21_p53_BLA_p2_viability: Viability Assessment in the Tox21 HCT-116 p53 Agonism Beta-lactamase Assay, Phase 2 (AID 2283591);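 also: compound exposure lasted 16 h at 37 °C; actives lower the ATP signal meaning cytotoxicity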
Method in brief: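 HCT116 p53-bla cells, 4000/well, dosed after 5 h plating (217-fold dilution of DMSO stocks) and incubated 16 h at 37C. Viability taken as cellular ATP by CellTiter-Glo luminescence after 30 min RT; signal loss marks cytotoxicity.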

[5] = molecular target: Cellular tumor antigen p53 (Homo sapiens) (UniProt P04637); test: TOX21_p53_BLA_p2_ratio: Tox21 HCT-116 p53 Agonism Beta-lactamase Assay, Ratio, Phase 2 (AID 2283592)
Method in brief: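 Gain-of-signal p53 agonism was scored from the beta-lactamase FRET ratio (460/530 nm, 405 nm excitation) in HCT116 cells treated 16 h at 37C, 5% CO2, with DMSO serving as negative control and baseline.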

[6] = TOX21_p53_BLA_p3_viability: Viability Assessment in the Tox21 HCT-116 p53 Agonism Beta-lactamase Assay, Phase 3 (AID 2283593);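 also: cells exposed to compound for 16 h before reading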
Method in brief: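 HCT116 cells, 4000/well, dosed 5 h after plating by pin transfer (217-fold dilution from DMSO stock) and incubated 16 h at 37C, 5% CO2. Viability read as ATP luminescence with CellTiter-Glo after 30 min at room temperature.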

[7] = molecular target: Cellular tumor antigen p53 (Homo sapiens) (UniProt P04637); test: TOX21_p53_BLA_p3_ratio: Tox21 HCT-116 p53 Agonism Beta-lactamase Assay, Ratio, Phase 3 (AID 2283596)
Method in brief: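 HCT116 p53-bla cells (4000/well) given compound in DMSO (217-fold dilution) after 5 h, incubated 16 h at 37C. CCF4-AM substrate 2 h at room temperature; 460/530 nm emission ratio, gain fitted against DMSO.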

[8] = TOX21_p53_BLA_p4_viability: Viability Assessment in the Tox21 HCT-116 p53 Agonism Beta-lactamase Assay, Phase 4 (AID 2283597);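 also: hits lower the luminescence signal meaning cytotoxicity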
Method in brief: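 Following a 16 h exposure at 37C, the treated HCT116 wells were first read for the FRET ratio. They were then lysed with CellTiter-Glo, and ATP luminescence was recorded after 30 min at room temperature.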

[9] = molecular target: Cellular tumor antigen p53 (Homo sapiens) (UniProt P04637); test: TOX21_p53_BLA_p5_ratio: Tox21 HCT-116 p53 Agonism Beta-lactamase Assay, Ratio, Phase 5 (AID 2283599)
Method in brief: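 HCT-116 p53-bla cells (4000/well) plated 5 h, dosed with compound (217-fold DMSO dilution) for 16 h at 37 C; CCF4-AM substrate 2 h at room temperature. Activity is the 460/530 nm emission ratio (405 nm excitation), fitted in gain-of-signal direction versus DMSO.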

[10] = TOX21_p53_BLA_p5_viability: Viability Assessment in the Tox21 HCT-116 p53 Agonism Beta-lactamase Assay, Phase 5 (AID 2283600)
Method in brief: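 After the 460/530 nm beta-lactamase measurement, the wells received an ATP-detection luciferase reagent; signal was read 30 min later at RT. Compound treatment lasted 16 h on cells pre-incubated 5 h post-seeding.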

[11] = molecular target: Cellular tumor antigen p53 (Homo sapiens) (UniProt P04637); test: TOX21_p53_BLA_p4_ratio: Tox21 HCT-116 p53 Agonism Beta-lactamase Assay, Ratio, Phase 4 (AID 2283601)
Method in brief: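 HCT-116 p53 beta-lactamase reporter cells (4000/well) preincubated 5 h, then compound (217-fold dilution of DMSO stock) for 16 h at 37C. CCF4-AM substrate added 2 h at room temperature; 460/530 nm emission ratio fitted upward versus DMSO.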

[12] = test system: Thyroperoxidase (TPO), gene 54314; test: CCTE_Simmons_AUR_rTPO: CCTE's Amplex UltraRed Assay for Thyroperoxidase (TPO) Inhibition, Simmons Lab (AID 2283662);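 as to AC50: potency for loss of signal meaning inhibition of peroxidase activity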
Method in brief: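 Rat thyroid microsomes (5 ug protein) with 25 uM Amplex UltraRed and 300 uM H2O2 in 200 mM phosphate buffer, 30 min at 37C in dark; fluorescence 544/590 nm. Eight concentrations, 5 nM–87.5 uM final, 0.5% DMSO, triplicate biological replicates.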

[13] = CCTE_Simmons_CellTiterGLO_HEK293T: Viability Assessment in CCTE's Assays for Thyroperoxidase (TPO) Inhibition, Simmons Lab (AID 2283665);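 also: cells exposed to compound for 24 h before readout; actives reduce ATP signal below DMSO vehicle meaning cytotoxicity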
Method in brief: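 HEK293T cells in DMEM with 1% FBS were dosed with 8 concentrations (5 nM–87.5 uM final, 0.5% DMSO) for 24 hr at 37C; ATP content was read by CellTiter-Glo luminescence, loss-of-signal versus DMSO, three biological replicates.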

[14] = molecular target: Luciferin 4-monooxygenase (Photinus pyralis) (UniProt P08659); test: CCTE_Simmons_QuantiLum_inhib_2: CCTE's Firefly Luciferase Inhibition Assay, Simmons Lab (AID 2283767);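 as to AC50: potency for inhibitors that lower luciferase luminescence relative to DMSO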
Method in brief: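 Recombinant firefly luciferase (5 ng/well, 200 mM potassium phosphate with 1 mg/ml BSA) was exposed to 8 concentrations from 5 nM to 87.5 uM (final, 0.5% DMSO) for 30 min at 37C in the dark. Loss of luminescence versus DMSO was read after injecting D-luciferin/ATP-analogue reagent.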

[15] = molecular target: zebrafish Estrogen Receptor (ESR1), esr1 (gene 259252) (UniProt P57717); test: ATG_zfER1_XSP1: Attagene TRANS-FACTORIAL Multi-Species (XSP1) HepG2 Assay for zebrafish Estrogen Receptor (ESR1) (AID 2283772)
Method in brief: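 Trans-activation readout: transfected zebrafish ER-Gal4 drives a UAS reporter in human HepG2 liver cells. After 24 h compound exposure (medium containing 3 nM 6-alpha-fluorotestosterone), induced reporter transcripts were quantified by RT-PCR with capillary electrophoresis, relative to DMSO.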

[16] = test system: zebrafish Estrogen Receptor (ESR2B), gene 317733; test: ATG_zfER2b_XSP1: Attagene TRANS-FACTORIAL Multi-Species (XSP1) HepG2 Assay for zebrafish Estrogen Receptor (ESR2B) (AID 2283773)
Method in brief: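 HepG2 cells transiently transfected with GAL4-UAS reporter units for chimeric zebrafish ER2b-Gal4, with 3 nM 6-alpha-fluorotestosterone present; reporter mRNA measured 24 h after dosing by RT-PCR and capillary electrophoresis, gain versus DMSO.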

[17] = STM_H9_OrnCyssISnorm_ratio: Stemina devTOX quickPredict H9 human embryonic stem cell (hESC)-based Assay for Ornithine (ORN):Cystine (CYSS) Ratio (AID 2283714)
Method in brief: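 Undifferentiated H9 hESCs exposed 72 h, media and compound replaced every 24 h; final 24-h conditioned media deproteinized and analysed by UPLC-HRMS against C13 spike-ins. Value is the internal-standard-normalized ORN/CYSS ratio versus 0.1% DMSO.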

Measured: AC50

Chain of Luciferin 4-monooxygenase (Photinus pyralis) (P08659 whole entry, looked up): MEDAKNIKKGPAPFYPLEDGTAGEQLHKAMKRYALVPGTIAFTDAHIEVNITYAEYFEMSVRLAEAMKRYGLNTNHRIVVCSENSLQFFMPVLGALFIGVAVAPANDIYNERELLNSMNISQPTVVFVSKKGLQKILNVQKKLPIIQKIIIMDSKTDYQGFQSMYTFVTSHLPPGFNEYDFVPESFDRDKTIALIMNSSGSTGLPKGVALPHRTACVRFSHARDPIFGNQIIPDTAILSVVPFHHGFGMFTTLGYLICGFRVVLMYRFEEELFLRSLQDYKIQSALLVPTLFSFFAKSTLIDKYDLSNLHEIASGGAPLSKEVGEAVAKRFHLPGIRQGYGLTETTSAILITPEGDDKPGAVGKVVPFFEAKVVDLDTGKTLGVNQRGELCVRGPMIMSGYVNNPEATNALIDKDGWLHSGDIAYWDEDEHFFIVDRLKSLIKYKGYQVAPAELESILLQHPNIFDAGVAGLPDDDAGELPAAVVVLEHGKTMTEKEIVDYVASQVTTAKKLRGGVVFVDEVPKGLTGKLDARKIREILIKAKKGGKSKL
Chain of Cellular tumor antigen p53 (Homo sapiens) (P04637 whole entry, looked up): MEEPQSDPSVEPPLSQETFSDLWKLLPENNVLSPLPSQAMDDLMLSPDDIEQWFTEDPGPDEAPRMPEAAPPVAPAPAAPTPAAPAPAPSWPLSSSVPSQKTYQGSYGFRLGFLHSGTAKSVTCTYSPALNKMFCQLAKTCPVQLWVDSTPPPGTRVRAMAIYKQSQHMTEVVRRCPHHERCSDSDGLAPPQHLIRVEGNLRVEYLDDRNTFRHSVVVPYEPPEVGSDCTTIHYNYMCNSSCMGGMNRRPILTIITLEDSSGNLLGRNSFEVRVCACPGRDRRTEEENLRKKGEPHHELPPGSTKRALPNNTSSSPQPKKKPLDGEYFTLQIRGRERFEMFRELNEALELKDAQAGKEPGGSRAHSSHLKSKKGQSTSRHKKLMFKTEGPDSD
Chain of zebrafish Estrogen Receptor (ESR1), esr1 (gene 259252) (P57717 whole entry, looked up, the tested form may be a part): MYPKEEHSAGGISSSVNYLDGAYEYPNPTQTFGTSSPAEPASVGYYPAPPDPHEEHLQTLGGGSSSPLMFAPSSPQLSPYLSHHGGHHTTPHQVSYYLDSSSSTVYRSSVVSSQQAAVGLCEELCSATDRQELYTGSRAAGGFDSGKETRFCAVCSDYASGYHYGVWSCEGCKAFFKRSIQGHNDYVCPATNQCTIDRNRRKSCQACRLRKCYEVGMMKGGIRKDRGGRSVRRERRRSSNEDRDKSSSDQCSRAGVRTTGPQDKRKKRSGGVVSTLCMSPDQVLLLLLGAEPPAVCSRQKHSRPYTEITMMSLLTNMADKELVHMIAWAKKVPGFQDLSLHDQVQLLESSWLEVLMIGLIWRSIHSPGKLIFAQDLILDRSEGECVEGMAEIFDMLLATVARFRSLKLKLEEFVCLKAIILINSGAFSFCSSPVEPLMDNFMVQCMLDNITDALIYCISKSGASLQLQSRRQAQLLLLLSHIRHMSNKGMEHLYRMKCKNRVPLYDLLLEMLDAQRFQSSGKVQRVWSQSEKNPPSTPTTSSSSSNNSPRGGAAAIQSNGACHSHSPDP

CSc1ccc(O)cc1C
inactive: [1] | [2] | [3]

CCOCOCC
inactive: [1] | [2] | [3]

Cc1ccc(S(=O)(=O)C(I)I)cc1
active: [2] 62.8 µM

OCCCc1cccnc1
inactive: [2]

O=C(Cl)c1ccc(Cl)cc1Cl
inactive: [2]

CCCC(=O)OCC(COC(=O)CCC)OC(=O)CCC
inactive: [2]

COCCOCCC[Si](C)(O[Si](C)(C)C)O[Si](C)(C)C
inactive: [2]

O=C1C=CC(=O)N1c1ccccc1
active: [4] 69.7 µM | [5] 80.4 µM | [6] 87.1 µM | [7] 86.8 µM | [8] 84.5 µM | [9] 85.3 µM | [10] 74.9 µM | [11] 77.5 µM
inactive: [1] | [2] | [3]

CCCCCCCCCCCC(=O)Cl
inactive: [2]

CCOCN(C(=O)CS(=O)(=O)O)c1c(C)cccc1CC
inactive: [2]

O=C1c2ccccc2C(=O)c2c(Cl)cccc21
inactive: [1] | [3]

CCN(CC)c1ccc(N=Nc2ccccc2)cc1
inactive: [1] | [2] | [3]

OCCCCl
inactive: [2]

Cc1cnccn1
inactive: [2]

CC1CCCCC1
inactive: [1] | [2] | [3]

Oc1ccc2c(c1)CCC2
inactive: [1] | [2] | [3]

CCN(CC)c1ccc(C=O)cc1
inactive: [1] | [2] | [3]

CC(C)=CCCC(C)O (configuration not stated)
inactive: [2]

c1ccc(C[P+](c2ccccc2)(c2ccccc2)c2ccccc2)cc1
inactive: [2]

C[C@]12CC[C@H]3C(=CCc4cc(O)ccc43)[C@@H]1CCC2=O
active: [1] 4.29 µM | [8] 15.8 µM | [12] 13.9 µM | [13] 87.7 µM | [14] 47 µM | [15] 0.0231 µM | [16] 0.0172 µM
inactive: [2] | [4] | [5] | [6] | [7] | [9] | [10] | [11] | [3]

CC(=O)C=O
inactive: [2]

CCCCCCCCCCCCC[N+](C)(C)Cc1ccccc1
active: [2] 31.7 µM | [12] 25.5 µM | [13] 9.42 µM
inactive: [1] | [3] | [14]

CC(C)C(=O)OCc1ccccc1
inactive: [2]

O=C1OC(=O)c2ccc3c4c(ccc1c24)C(=O)OC3=O
inactive: [2]

Cc1cccc(C)n1
inactive: [1] | [2] | [3]

CC(=O)c1ccccc1N
inactive: [2]

O=C(c1ccccc1)c1ccc(Cl)cc1
inactive: [1] | [3]

Cc1cc(O)c(C(C)(C)C)cc1C(C)(C)C
active: [4] 40.6 µM | [5] 70.8 µM | [6] 87 µM | [7] 87.3 µM | [8] 30.9 µM | [9] 57.2 µM | [10] 34.3 µM | [11] 44.8 µM
inactive: [1] | [2] | [3]

CCCCCCCCCc1ccc(OCCO)cc1
active: [12] 38.5 µM | [13] 79.6 µM
inactive: [1] | [2] | [3] | [14]

CCn1c2ccccc2c2ccccc21
active: [1] 50 µM
inactive: [2] | [3]

Brc1ccccn1
inactive: [2]

Oc1ccc(C2(c3ccc(O)c(C4CCCCC4)c3)CCCCC2)cc1C1CCCCC1
active: [2] 33.8 µM

CCN=c1cc2oc3cc(NCC)c(C)cc3c(-c3ccccc3C(=O)OCC)c-2cc1C
active: [2] 32 µM | [4] 38.3 µM and 45.9 µM | [5] 16 µM and 6.62 µM | [6] 59.6 µM and 36.8 µM | [7] 17.8 µM and 31.3 µM | [8] 67.5 µM and 58.2 µM | [9] 21.9 µM and 32 µM | [10] 60.8 µM and 63.2 µM | [11] 35.8 µM and 44.5 µM | [17] 0.0769 µM

Cc1ccc(O)c(-n2nc3ccccc3n2)c1
inactive: [2] | [4] | [5] | [6] | [7] | [8] | [9] | [10] | [11] | [12]
active: [13] 21 µM | [14] 1.54 µM

Brc1nc2ccccc2s1
inactive: [2] | [4] | [5] | [6] | [7] | [8] | [9] | [10] | [11]

CCC(Cc1c(I)cc(I)c(N)c1I)C(=O)O (configuration not stated)
inactive: [2] | [4] | [5] | [6] | [7] | [8] | [9] | [10] | [11]
active: [8] 69.9 µM

C=C(C)CCCC
inactive: [2]

CCCCC(CC)COC(=O)c1ccc(N(C)C)cc1 (configuration not stated)
inactive: [2] | [4] | [5] | [6] | [7] | [8] | [9] | [10] | [11] | [3]
